According to PubChem BioAssay (NCATS):
Results filed as inconclusive are left out. Activity calls are given as the source filed them. Calls follow the shape of the dose curve; as a rule, active = well fitted curve in the direction sought with a large enough effect; inconclusive = small, poorly fitted or top-dose-only effect, or another doubt; inactive = no such curve, though single readings can be large; an effect the other way counts as inactive or inconclusive.

How the values were obtained:
[1] = Primary qHTS for inhibitors of La Crosse Virus (LACV) - induced cell death in SH-SY5Y cells (AID 1508616);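 also: top concentration of the series differs between compounds; higher means more rescue of cells from virus-induced death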
How it was run: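 Rescue of virus-induced death was read as ATPLite luminescence after 6 days at 37C, scaled between DMSO wells with LACV and without virus. Cells were SH-SY5Y, 6000/well, infected at 0.01 MOI after compound addition.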

[2] = target: Calcium and integrin-binding protein 1 (Homo sapiens) (UniProt Q99828); test: Validation qHTS for Identification of Calcium Integrin Binding protein 1 (CIB1) Competitor (AID 1508618)
How it was run: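 CIB1-GST (1 uM final) incubated 15 min at room temperature with compounds (up to 114 uM), then FITC-labelled alphaIIb peptide (100 nM) added. FP read (Ex 480/Em 540) after 15 min, pH 7.4 buffer containing 5 mM CaCl2.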

[3] = Primary qHTS for small molecule stabilizers of the endoplasmic reticulum resident proteome: Secreted ER Calcium Modulated Protein (SERCaMP) assay (AID 1508630)
How it was run: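 The SH-SY5Y reporter protocol was run at 3 concentrations up to 38.3 uM (primary) or 11 concentrations (follow-up): 16 h compound, 100 nM thapsigargin for 4 h, then extracellular luciferase luminescence.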

Papain (Carica papaya) = Papain (Carica papaya) (UniProt P00784); test: Primary qHTS assay for inhibitors of the protease papain (AID 1645873);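 also: papain turnover of Z-FR-AMC read as the AMC fluorescence gain over 10 min; series mostly up to about 50 µM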
[4] = target: N-terminal Xaa-Pro-Lys N-methyltransferase 1 (Homo sapiens) (UniProt Q9BV86); test: Confirmatory qHTS for Inhibitors of N-terminal methyltransferase 1 (NTMT1): MTaseGlo Assay (AID 1645874); also: nearly all actives have a fitted effect of over 65% in size; also: potency is read from the fitted curve at half-maximal effect
How it was run: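 MTase-Glo luminescence measured SAH formed by 125 nM NTMT1 from 100 uM SAM and 1 uM SPKRIA peptide over 30 min at room temperature, following 15 min compound preincubation. Percent inhibition against no-enzyme and DMSO controls gave 4-parameter Hill fits.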

[5] = target: Calcium and integrin-binding protein 1 (Homo sapiens) (UniProt Q99828); test: Primary qHTS for Identification of Calcium Integrin Binding Protein 1 (CIB1) Competitor (AID 1508620);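 also: GST tagged CIB1 binding a fluorescein labelled alphaIIb integrin peptide tracer; top concentration of the series differs between compounds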
How it was run: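 Fluorescence polarization competition: CIB1-GST (1 uM final) preincubated with compound 15 min at room temperature, then FITC-labeled alphaIIb peptide (100 nM final) added for another 15 min. Polarization read at Ex 480/Em 540.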

Measured: Potency

Chain of Papain (Carica papaya) (P00784 whole entry, looked up): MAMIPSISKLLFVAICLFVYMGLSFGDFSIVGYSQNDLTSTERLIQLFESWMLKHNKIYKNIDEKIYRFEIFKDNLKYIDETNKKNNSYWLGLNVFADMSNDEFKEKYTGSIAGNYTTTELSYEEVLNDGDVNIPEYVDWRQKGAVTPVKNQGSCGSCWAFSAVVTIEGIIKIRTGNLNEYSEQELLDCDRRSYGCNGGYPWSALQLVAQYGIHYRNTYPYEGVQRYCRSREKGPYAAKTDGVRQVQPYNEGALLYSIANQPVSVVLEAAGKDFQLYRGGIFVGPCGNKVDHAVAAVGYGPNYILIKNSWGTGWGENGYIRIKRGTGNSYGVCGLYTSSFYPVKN
Chain of Calcium and integrin-binding protein 1 (Homo sapiens) (Q99828 whole entry, looked up): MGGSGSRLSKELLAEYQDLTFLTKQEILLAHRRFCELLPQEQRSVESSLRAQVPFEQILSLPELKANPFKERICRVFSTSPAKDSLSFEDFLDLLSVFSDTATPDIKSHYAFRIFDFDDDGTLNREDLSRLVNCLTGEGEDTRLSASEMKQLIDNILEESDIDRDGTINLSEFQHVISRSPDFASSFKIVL
Chain of N-terminal Xaa-Pro-Lys N-methyltransferase 1 (Homo sapiens) (Q9BV86 whole entry, looked up): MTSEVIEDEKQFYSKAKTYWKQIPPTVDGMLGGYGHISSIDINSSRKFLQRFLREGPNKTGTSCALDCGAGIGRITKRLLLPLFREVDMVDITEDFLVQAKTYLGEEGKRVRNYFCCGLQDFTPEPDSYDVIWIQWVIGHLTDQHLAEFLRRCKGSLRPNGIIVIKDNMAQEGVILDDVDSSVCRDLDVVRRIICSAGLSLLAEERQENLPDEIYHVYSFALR

Oc1ccc2c3c1O[C@H]1c4oc5ccccc5c4C[C@@]4(O)C(C2)N(CC2CC2)CCC314 (some centres not stated)
inactive: [1] | [2] | [3] | Papain (Carica papaya)

COc1ccc2[nH]cc(CCN)c2c1
inactive: [1] | [2] | [3] | Papain (Carica papaya)

OC1CCCCC1N1CCC(c2ccccc2)CC1 (configuration not stated)
inactive: [1] | [2] | [3] | Papain (Carica papaya)

N[C@@H](Cn1oc(=O)[nH]c1=O)C(=O)O
inactive: [1] | [2] | [3] | Papain (Carica papaya)

O=[N+]([O-])c1cc(O)c(O)c([N+](=O)[O-])c1
inactive: [1] | [2] | [3]

CCCCCCCCCCCCCC(=O)O[C@@H]1[C@@H](C)[C@@]2(O)[C@@H](C=C(CO)C[C@@]3(O)C(=O)C(C)=C[C@@H]23)C2C(C)(C)[C@@]21OC(C)=O (some centres not stated)
inactive: [1] | [2] | [3] | Papain (Carica papaya)

O=C1CC[C@@]2(O)C3Cc4ccc(O)c5c4C2(CCN3CC2CC2)[C@H]1O5 (some centres not stated)
inactive: [1] | [2] | [3] | Papain (Carica papaya)

CC(=O)NBr
inactive: [1] | [2] | [3] | Papain (Carica papaya)

OCc1cnc[nH]1
inactive: [1] | [2] | [3] | Papain (Carica papaya)

CCCN(CCC)C1CCc2cccc(O)c2C1 (configuration not stated)
inactive: [1] | [2] | [3] | Papain (Carica papaya)

NC(=O)CI
active: [4] 12.3 µM

NC(N)=Nc1ccc2[nH]c3c(c2c1)C[C@@]1(O)[C@H]2Cc4ccc(O)c5c4[C@@]1(CCN2CC1CC1)[C@H]3O5
inactive: [4]

CC(C)(O)[C@H]1O[C@H]2CC[C@@]3(C)[C@@](O)(CC[C@H]4Cc5c([nH]c6ccccc56)[C@@]43C)C2=CC1=O
inactive: [5]
